According to publication PMC5540273 (PLoS ONE, 2017):

system: ANKK1; conditions: concentration: 1 μM, replicates: in singlicate; n = 1
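Further: KINOMEscan kinase panel screen.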

`Cc1occc1-c1ncc(OC[C@@H](N)Cc2c[nH]c3ccccc23)cc1-c1ccc2[nH]nc(C)c2c1.O=C(O)C(F)(F)F` [GSK682037] and `C[C@@H](Oc1cc(-n2cnc3cc(-c4ccnc(NCCS(C)(=O)=O)c4)ccc32)sc1C(N)=O)c1ccccc1Cl` [GSK907232] are the same in “%Inh” value: 0% for the first, 0% for the second.

Compared with `C[C@@H]1CC[C@@H](C(=O)Nc2ccccc2)CN1c1cc(-c2ccc3c(N)n[nH]c3c2)nc(N)n1` [GSK2286062], `CN1CCN(Cc2cccc(-c3ccc4c(Nc5ccc(Oc6ccccc6)cc5)ccnc4c3)c2)CC1` [GW578342] is higher in “%Inh” value: 3% for the first, 6% for the second.

First: COc1cc(Nc2nccc(-c3c(-c4cccc(NC(=O)c5c(F)cccc5F)c4)nn4ncccc34)n2)cc(OC)c1OC [GSK327238]
Second: Cc1ccc(S(=O)(=O)Nc2ccc(Nc3nccc(Nc4cccc5[nH]ncc45)n3)cc2)cc1 [GSK581271]
The “%Inh” value of the first is higher: 29% for the first, 0% for the second.
